Assay results reported in PubChem BioAssay AID743279 (National Center for Advancing Translational Sciences (NCATS), 2014).
About 17,000 (4.7%) of roughly 360,000 compounds were called active. Another 5% or so got no clear call; they are omitted. Shown is part of a subset that was picked to be rich in actives. A number with no mark means an inactive call. No stated cut-off is given here; in the data, active means activity change below about -50%; inconclusive means mostly about -30% to -49%; inactive means weaker than that.

Test: qHTS for Inhibitors of Inflammasome Signaling: IL-1-beta AlphaLISA Primary Screen
Details: THP-1 LPS/ATP IL-1B secretion, 16 h; at 57.5 µM, hits give low values
Procedure, shortened: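 Secreted IL-1B measured by AlphaLISA bead assay after 16 h compound exposure of THP-1 cells; compounds (final up to 57.5 uM) added 1 h before LPS (250 ng/mL) and ATP (1.25 mM) stimulation; lower signal means less secretion.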
On the % scale 0 is the no-effect control and ±100 the full control effect.

Going from `Cc1cccc(S(=O)(=O)N(C)C[C@H]2OCc3cnnn3CCCC(=O)N([C@@H](C)CO)C[C@H]2C)c1` to `C[C@H](CO)N1C[C@H](C)[C@@H](CN(C)S(=O)(=O)c2ccc(Oc3ccccc3)cc2)OCc2cn(nn2)CCCC1=O`, the activity change falls from 16.6% to 4.67%.

First: CCOc1ccc(C2c3[nH]c4ccccc4c3CCN2Cc2cn(CC)nc2C)cc1 (stereo not drawn)
Second: COc1cccc(C2c3[nH]c4ccccc4c3CCN2Cc2cccc(C)n2)c1 (stereo not drawn)
The activity change of the first is higher: 18.2% for the first, -5.35% for the second.

Going from `O=S1(=O)CCOC[C@H](Cc2ccccc2)N1Cc1ccccc1Br` to `Cc1ccccc1C(OCC(O)CN1CCCCC1CCO)c1ccccc1` (stereo not drawn), the activity change falls from -7.15% to -10.1%.

First: CC(C)CCNC(=O)c1[nH]c(C(F)(F)F)nc1-c1ccccc1
Second: CC(C)CN(C(=O)Cn1c(=O)cnc2ccccc21)C1CCS(=O)(=O)C1 (stereo not drawn)
The activity change of the first is higher: 28.5% for the first, 5.99% for the second.

Compared with `CC(C)Oc1ccc(CCc2n[nH]c(=S)n2Cc2ccccc2)cc1`, `COc1cccc(CN(C)CC(=O)Nc2ccccc2C(=O)Nc2ccccc2)c1` is higher in activity change: 16.3% for the first, 58.1% for the second.

First: CN(C(=O)CSc1nncc2ccccc12)C1CCCCC1
Second: CCn1c(SCC(=O)N2CCCC2=O)nc2ccccc21
The activity change of the first is higher: 0% for the first, -4.32% for the second.

Going from `COC(=O)C[C@H]1C=C[C@H](NC(=O)c2ccc(F)cc2)[C@@H](CO)O1` to `CC(OC(=O)c1ccccc1NCCO)C(=O)Nc1ccnn1C(C)C` (stereo not drawn), the activity change rises from -9.5% to 0%.

First: CCOC(=O)c1ccc2c(c1)nc(C)n2CC
Second: CCNC(=O)C1(C)CCN(Cc2ccc(C(=O)OCC)o2)C1 (stereo not drawn)
The activity change of the first is lower: -16.9% for the first, 0% for the second.

First: CCOC(=O)N1CCN(C(=O)c2ccc(S(=O)(=O)Nc3cccc(C(F)(F)F)c3)cc2)CC1
Second: Cc1cc(Nc2ccc(C(=O)N3CCCCC3)cc2)c2cccc(C)c2n1
The activity change of the first is higher: 0.178% for the first, -2.62% for the second.

Compared with `O=S1(=O)CC(N2CCN(Cc3ccccc3F)CC2)CN1Cc1cn(Cc2cccc(C(F)(F)F)c2)nn1` (stereo not drawn), `CCCCCCN1CCN(C2CN(Cc3cn(Cc4ccc(F)cc4)nn3)S(=O)(=O)C2)CC1` (stereo not drawn) is higher in activity change: -6.73% for the first, 18.3% for the second.

Going from `S=c1[nH]nc(/C=C/c2ccccc2)o1` to `CSc1nsc(NC(=O)Nc2ccccc2)n1`, the activity change rises from -8.62% to 0%.

First: O=C(Cc1ccc(-c2ccccc2)cc1)NC(c1ccccc1)c1ccccc1
Second: CN(CCc1ccccc1)C(=O)c1cccc(NC(=O)Cc2cccc(NC(=O)C3CCCN(C(=O)CCc4ccccc4)C3)c2)c1 (stereo not drawn)
The activity change of the first is higher: 18.8% for the first, -21.4% for the second.

First: CCOC(=O)C(C(=O)OCC)C(C#N)c1ccccc1 (stereo not drawn)
Second: CSc1ccccc1C(=O)Nc1cccc(C(C)=O)c1
The activity change of the first is lower: -20.8% for the first, -2.09% for the second.

Compared with `CCN(CC)CCCN1C(=O)C(=O)/C(=C(/O)c2c(C)nc3ccccn23)C1c1ccc(C)o1` (stereo not drawn), `CCCN(CCC)c1nc2c(C)cccn2c(=O)c1/C=C1/SC(=S)N(Cc2ccco2)C1=O` is higher in activity change: -3.42% for the first, 8.74% for the second.

Compared with `COCc1ccc(C(=O)NC2CC(C)(C)Cc3c2cnn3-c2ccc(C)cc2)o1` (stereo not drawn), `CC(=O)C1=CCC(c2ccccc2)N(S(=O)(=O)c2ccc(C)cc2)C1` (stereo not drawn) is higher in activity change: -2.96% for the first, 0% for the second.

Compared with `COC(=O)COc1ccc2c(c1C)O/C(=C\c1ccco1)C2=O`, `COc1ccc(C(=O)Nc2ccc3nc(N4CCCCC4)cc(C)c3c2)cc1OC` is higher in activity change: -8.17% for the first, 30.7% for the second.

Going from `CCC1C/C(=C/c2cccs2)C(=O)/C(=C/c2cccs2)C1` (stereo not drawn) to `CCn1cc(CN2CCCC(CNS(=O)(=O)Cc3ccccc3)C2)cn1` (stereo not drawn), the activity change rises from -5.91% to 7.8%.

First: Cc1ccccc1N/N=C/c1ccc(N2CCOCC2)cc1
Second: CC1=C(C(=O)N(C)C)CC(CC(=O)NCCN2CCOCC2)C(=O)N1Cc1ccccc1 (stereo not drawn)
The activity change of the first is lower: 0.147% for the first, 17.7% for the second.

First: NC1=NC(=O)C2(COC(c3ccccc3Cl)OC2)S1 (stereo not drawn)
Second: Cc1cc(Cl)ccc1N1C(=O)CC(SCCC(=O)O)C1=O (stereo not drawn)
The activity change of the first is lower: -5.39% for the first, 9.22% for the second.

First: CC(=O)c1cccc(NC(=S)N2CCCC2)c1
Second: COc1cc(C(=O)NCC2(c3ccccc3)CCCC2)ccc1OC(C)C
The activity change of the first is higher: 24.4% for the first, -0.814% for the second.

Compared with `C=CCSc1nnc(NC(=O)c2ccc(NC(C)=O)cc2)s1`, `Cc1nnc(N(Cc2ccco2)C(=O)c2ccno2)s1` is lower in activity change: 1.35% for the first, -16.2% for the second.

First: S=C(NN=Cc1ccccn1)Nc1ccccn1
Second: COc1ccc(Sc2ccc(NC(=O)c3cccc(Cl)c3)cc2C#N)cc1
The activity change of the first is higher: 68.2% for the first, -1.44% for the second.

First: CN1C[C@@H](CO)O[C@@H](n2cnc3c(N4CCN(CCO)CC4)ncnc32)C1
Second: CCOC(=O)N1CCN(C(=O)CSc2nc(=O)n3cccc(C)c3n2)CC1
The activity change of the first is higher: 23.3% for the first, -6.68% for the second.

In the case of `CN1OC[C@@H]2CN(S(=O)(=O)c3cccc(C(F)(F)F)c3)[C@H](c3ccc(-c4cc5ccccc5o4)cc3)C[C@@H]21`, the activity change is reported as -0.573%.

With `Oc1cccc(C2c3[nH]c4ccccc4c3CCN2Cc2cnn(-c3ccccc3)c2)c1` (stereo not drawn) the activity change was -64% (active).
For `Brc1c(CSc2nncc3ccccc23)nc2ccccn12`, the activity change was -74% (active).
For `CCn1c(/C=C/Nc2ccccc2)[n+](CC)c2ccc(C(=O)OCC(F)(F)F)cc21`, the activity change was -98.2% (active).
With `CCOC(=O)/C=C/C(=O)OCC(=O)NC(c1ccccc1)c1ccccc1` the activity change was -96.9% (active).
In the case of `CC(C)(C)C1C/C(=C/c2ccco2)C(=O)/C(=C/c2ccco2)C1` (stereo not drawn), the activity change is reported as -67.3% (active).
In the case of `Cc1cc(Nc2ccc(N3CCOCC3)cc2)c2cccc(C)c2n1`, the activity change is reported as -91.7% (active).
For `COc1cccc(CN(C)CC(O)COC(c2ccccc2)c2ccccc2C)c1` (stereo not drawn), the activity change was -77% (active).
With `CCSc1nsc(NC(=O)Nc2cccc(C(C)=O)c2)n1` the activity change was -101% (active).
With `C=CCSc1nsc(NC(=O)Nc2cccc(C(C)=O)c2)n1` the activity change was -100% (active).
For `CCOC(=O)CC1C(=O)NCCN1c1nc2c(C)cccn2c(=O)c1/C=C1\SC(=S)N(C(C)CC)C1=O` (stereo not drawn), the activity change was -79.5% (active).
In the case of `COc1ccc(C(=O)Nc2ccc(C3(C#N)CCCC3)cc2)cc1OC`, the activity change is reported as -55% (active).
